From PubChem BioAssay
The list is not random: actives were taken first. Their share in the collection is about 0.92%.
RecA intein inh = inhibitors of M. tuberculosis RecA intein splicing | P9WHJ3 | cell-free RecA intein splicing, fluorescence | inhibition, % (concentration not given with the values) | 0.75% of 290,000 active; in the data active = inhibition above about 30%;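 note: 0% = vehicle wells and 100% = reference inhibitor control wells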
Mtb UGM inh = Mtb UDP-galactopyranose mutase inhibition. purified UGM, fluorescence polarization probe displacement. 0.06% of 320,000 active. inhibition, % at 10 µM. AID 504406. P9WIQ1; in the data active = inhibition above about 10%, passing the limit was not always enough
Target sequence (P9WIQ1 whole entry, looked up): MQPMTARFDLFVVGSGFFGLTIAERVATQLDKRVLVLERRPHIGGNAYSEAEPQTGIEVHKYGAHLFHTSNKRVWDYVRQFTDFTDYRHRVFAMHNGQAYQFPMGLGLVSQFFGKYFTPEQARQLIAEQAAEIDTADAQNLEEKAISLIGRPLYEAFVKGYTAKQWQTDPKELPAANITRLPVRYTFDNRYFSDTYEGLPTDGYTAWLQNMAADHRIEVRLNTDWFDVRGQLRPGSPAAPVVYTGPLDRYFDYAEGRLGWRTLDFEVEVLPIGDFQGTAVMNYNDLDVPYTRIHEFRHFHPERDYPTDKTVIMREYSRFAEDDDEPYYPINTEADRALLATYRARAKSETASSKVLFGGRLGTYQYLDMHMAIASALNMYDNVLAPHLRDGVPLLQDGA
FadD28 FP inh = M. tuberculosis FadD28 bisubstrate binding inhibition. FadD28 bisubstrate probe binding, fluorescence polarization. inhibition, % at 12.5 µM. 0.22% of 360,000 active. AID 588549; in the data active = inhibition above about 8.5%, passing the limit was not always enough
Rv3671c protease = inhibits the M. tuberculosis serine protease Rv3671c. P9WHR9. inhibition, % at 5.96 µM. 0.048% of 320,000 active; in the data active = inhibition above about 38%;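 note: extracellular domain of Rv3671c used as enzyme; 0% = enzyme with DMSO and 100% = no enzyme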
Mtb hypoxia rep = reduces hypoxia-regulated biosensor signal in M. tuberculosis. M. tuberculosis hypoxia-regulated fluorescent reporter, fluorescence. fluorescence inhibition, % (concentration not given with the values). 0.1% of 300,000 active. AID 1159583; in the data active = fluorescence inhibition mostly above about 23%, no sharp cut-off; inactive = mostly below about 17%
GFP chromo cs = counter-screen GFP chromophore formation inhibition; EC50, µM; 83% of 2,100 active; cell-free GFP chromophore formation, fluorescence; AID 434968; shares compounds with RecA intein inh; call rule not given here
* marks the source's active call; other numbers are inactive results.

Results for N#CCC(c1ccccc1)N1CCN(Cc2ccccc2)CCC1=O (stereo not given) ?
Mtb hypoxia rep: 9.3

Results for O=C(O)C=CC(=O)Nc1ccc(OC(F)(F)Cl)cc1 ?
Mtb hypoxia rep: 6.1

How did COc1ccc(C(=O)/C=C/Sc2nc3ccccc3o2)cc1 do in these assays?
RecA intein inh: 45.8*; Mtb UGM inh: -1.9; FadD28 FP inh: -2.6; Rv3671c protease: -16.7; GFP chromo cs: >38

How did NCCCCC1NC(=O)c2cc([N+](=O)[O-])cc(F)c2NCCCCC(C(N)=O)NC(=O)C(CCC(N)=O)NC1=O (stereo not given) do in these assays?
Mtb hypoxia rep: 2.9

How did O=C1/C(=C/c2cccc([N+](=O)[O-])c2)CCc2ccccc21 do in these assays?
RecA intein inh: 45.3*; Mtb UGM inh: 4.5; FadD28 FP inh: -1.5; Rv3671c protease: -1.7; Mtb hypoxia rep: 12.8; GFP chromo cs: 28.6*

What do the screens show for `CC(C)(C)C1COC(=O)CCC=CCC(CC(=O)NC(CO)Cc2ccccc2)C(=O)N1` (stereo not given)?
Mtb hypoxia rep: 20.3

What do the screens show for `COc1cc(/C=C2\SC(=S)N(NC(=O)c3ccccc3OC)C2=O)ccc1O`?
RecA intein inh: -4.9; Mtb UGM inh: -2.2; FadD28 FP inh: -1.5; Mtb hypoxia rep: 7.4

How did Cc1ccccc1NC1=C/C(=N\S(=O)(=O)c2cccs2)c2ccccc2C1=O do in these assays?
RecA intein inh: 37.4*; Mtb UGM inh: 3.5; FadD28 FP inh: 0.1; Rv3671c protease: -195.4; Mtb hypoxia rep: 6.3; GFP chromo cs: 1.01*

How did CCSc1ccc(C2C3C(=O)N(C)C(=O)C3[C@]3(C(=O)OC)CCCCN23)cc1 (stereo not given in full) do in these assays?
Mtb hypoxia rep: 14.5

What do the screens show for `CCOc1ccc(C(c2c(C)[nH][nH]c2=O)c2c(C)[nH][nH]c2=O)cc1OC`?
RecA intein inh: 94.5*; Mtb UGM inh: -0.4; FadD28 FP inh: 0.7; Rv3671c protease: -18.0; GFP chromo cs: 0.442*

What do the screens show for `CCOC(=O)Cc1[nH]nc2c1C(c1cccc(OC)c1OC)C(C#N)=C(N)O2` (stereo not given)?
RecA intein inh: 45.2*; Mtb UGM inh: -0.3; FadD28 FP inh: 0.4; Rv3671c protease: -0.4; GFP chromo cs: >38

Results for Oc1ccc(N=Cc2ccc(-c3cccs3)s2)cc1 ?
RecA intein inh: 44.9*; Mtb UGM inh: -1.0; FadD28 FP inh: 1.6; Rv3671c protease: -10.1; Mtb hypoxia rep: 7.7; GFP chromo cs: >38

How did Cc1ccc(C(c2c(C)[nH][nH]c2=O)c2c(C)[nH][nH]c2=O)cc1[N+](=O)[O-] do in these assays?
RecA intein inh: 99.1*; Mtb UGM inh: -3.2; FadD28 FP inh: -2.6; Rv3671c protease: -7.4; Mtb hypoxia rep: 5.2; GFP chromo cs: 0.495*

Results for Cc1ccc(NC(=O)CSc2ncnc3ccccc23)cc1S(=O)(=O)N1CCCCCC1 ?
RecA intein inh: 31.1*; FadD28 FP inh: -0.4; Rv3671c protease: -28.5; Mtb hypoxia rep: 9.2; GFP chromo cs: >38

What do the screens show for `O=c1[nH]c(O)c(N=Nc2cc([N+](=O)[O-])ccc2O)c(=O)[nH]1`?
RecA intein inh: 73.1*; Mtb UGM inh: 0.0; FadD28 FP inh: -0.6; Rv3671c protease: -47.2; Mtb hypoxia rep: 11.0; GFP chromo cs: 12*

Results for Cc1ccc(NC(=O)C(=Cc2ccc(C(=O)O)cc2)C(=O)Nc2ccc(C)cc2C)c(C)c1 ?
RecA intein inh: 82.6*; Mtb UGM inh: 1.8; FadD28 FP inh: 0.7; Rv3671c protease: 4.7; Mtb hypoxia rep: 2.9; GFP chromo cs: 7.58*

How did Cc1ccc(C2C(C#N)=C(N)Oc3n[nH]c(-c4cccs4)c32)s1 (stereo not given) do in these assays?
RecA intein inh: 66.7*; Mtb UGM inh: -1.1; FadD28 FP inh: -1.3; Rv3671c protease: -16.2; Mtb hypoxia rep: 10.7; GFP chromo cs: 8.81*

Results for COc1ccc2nc3cccc(OC)c3nc2c1 ?
RecA intein inh: 45.5*; Mtb UGM inh: 0.8; FadD28 FP inh: -2.1; Rv3671c protease: -4.9; Mtb hypoxia rep: 11.3; GFP chromo cs: 24.2*

How did Clc1ccc(-n2nnnc2Sc2ncnc3sccc23)cc1 do in these assays?
RecA intein inh: 38.5*; Mtb UGM inh: 0.3; FadD28 FP inh: 2.1; Rv3671c protease: -9.6; GFP chromo cs: 10*

Results for Nc1nc(-c2ccc(Br)cc2)c(S(=O)(=O)c2ccccc2)s1 ?
RecA intein inh: 80.6*; Mtb UGM inh: 1.7; FadD28 FP inh: -2.4; Rv3671c protease: -13.2; Mtb hypoxia rep: -3.9; GFP chromo cs: >38

How did O=C(CCl)Nc1c(C(=O)Nc2ccc3c(c2)OCCO3)oc2ccccc12 do in these assays?
RecA intein inh: 30.9*; Mtb UGM inh: 3.4; FadD28 FP inh: -3.0; Rv3671c protease: -3.6; Mtb hypoxia rep: 25.7; GFP chromo cs: 3.65*

Results for Cc1ccc(S(=O)(=O)Nc2ccccc2C=Nc2nc3ccccc3n2C(C)C)cc1 ?
Mtb hypoxia rep: 11.9

Results for Cc1nc2ccccc2c(=O)n1NC(=O)C=Cc1ccccc1Cl ?
Mtb hypoxia rep: -7.0

How did Cc1ccc(/C=C2\SC(N3CCN(C(c4ccccc4)c4ccccc4)CC3)=NC2=O)o1 do in these assays?
RecA intein inh: 33.3*; Mtb UGM inh: 0.2; FadD28 FP inh: 0.0; Rv3671c protease: -6.7; Mtb hypoxia rep: -0.3; GFP chromo cs: >38

What do the screens show for `O=C(NCc1ccco1)/C(=C/c1cccc(C(F)(F)F)c1)c1nc2ccccc2[nH]1`?
RecA intein inh: 37.6*; Mtb UGM inh: -0.3; FadD28 FP inh: -3.5; Rv3671c protease: 1.1; Mtb hypoxia rep: 3.8; GFP chromo cs: >38

Results for CCOC(=O)c1c(NC(=O)CN2CCCCC2)sc(CN(C)C)c1-c1ccccc1 ?
RecA intein inh: 13.5; Mtb UGM inh: 0.6; FadD28 FP inh: -1.2; Rv3671c protease: -6.8; Mtb hypoxia rep: -1.1

What do the screens show for `C/C(CC(=O)Nc1cc(C)ccn1)=N\NC(=O)C(=O)NC(C)C`?
RecA intein inh: 63.6*; Mtb UGM inh: -0.1; FadD28 FP inh: -0.6; Rv3671c protease: -4.9; GFP chromo cs: 39.2*

Results for COC(=O)C1=C(c2ccc(OC)c(OC)c2)CC2CCC1N2C(=O)NCCOc1ccc(OC)cc1 (stereo not given) ?
Mtb hypoxia rep: 2.7

Results for NC(=O)C1CC2(CC(c3cccc(NC(=O)COc4ccc(Cl)cc4)c3)=NO2)CN1C(=O)Cc1ccc([N+](=O)[O-])cc1 (stereo not given) ?
Mtb hypoxia rep: 14.6

Results for COc1cc(C=C(C#N)C(=O)c2ccc(O)c(O)c2)cc(I)c1O ?
Mtb hypoxia rep: 11.2

How did N#CC1=C(N)Oc2n[nH]c(-c3cccs3)c2C1c1ccco1 (stereo not given) do in these assays?
RecA intein inh: 82.7*; Mtb UGM inh: -0.4; FadD28 FP inh: -1.9; Rv3671c protease: -57.0; Mtb hypoxia rep: 6.7; GFP chromo cs: 18.4*

Results for CCOC(=O)c1ccc(NC(=O)Cn2ncc(Cl)c(Cl)c2=O)cc1 ?
RecA intein inh: 62.1*; Mtb UGM inh: -1.8; FadD28 FP inh: -0.6; Rv3671c protease: -17.5; Mtb hypoxia rep: 36.5*; GFP chromo cs: 12.9*
